# Assay outcomes: PubChem, Broad Institute
# miR122 inh = raises miR-122 sensor activity in Huh7 cells; Huh7 psiCHECK-miR122 Renilla luciferase sensor, 48 h; activation, % at 12.5 µM; actives 0.14% (n = 340,000); AID 623901;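 active = mean activation of 30% or more, with every replicate also reaching 30%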;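 also: 0% = median of neutral control wells and 100% = median of positive control wells; higher luciferase signal means stronger suppression of miR-122 activity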
# The depositor's hits bear a star. This is one part of a sample in which hits are shown more often than they occur.
SMILES,miR122 inh
C[C@H](CO)N1C[C@H](C)[C@H](CN(C)Cc2ccncc2)Oc2ncc(C#Cc3ccc(F)cc3)cc2C1=O,-9
Cc1ccccc1-c1ccc2c(c1)O[C@@H](CN(C)C(=O)Nc1ccccc1)[C@H](C)CN([C@@H](C)CO)S2(=O)=O,6
COc1ccc(-c2cnc3c(c2)C(=O)N([C@H](C)CO)C[C@@H](C)[C@H](CN(C)Cc2ccccn2)O3)cc1,-3
CC(=O)N(C)C[C@H]1Oc2cc(/C=C/c3ccccc3)ccc2S(=O)(=O)N([C@@H](C)CO)C[C@H]1C,34*
Cc1ccsc1/C=N/NC(=O)CSCc1ccc(Cl)cc1,36*
C[C@@H]1CN([C@H](C)CO)C(=O)c2cc(C#Cc3cccnc3)cnc2O[C@@H]1CN(C)S(C)(=O)=O,-6
CCn1c(Cl)c(C=O)s/c1=N\S(=O)(=O)c1ccccc1,72*
C[C@H]1CN([C@@H](C)CO)S(=O)(=O)c2ccc(-c3ccc(C(=O)N(C)C)cc3)cc2O[C@@H]1CN(C)C,2
COc1ccc(C#Cc2ccc([C@@H]3[C@H](CO)N4CCCCN(C(=O)Nc5ccccc5)C[C@@H]34)cc2)cc1,36*
C[C@@H]1CN([C@H](C)CO)C(=O)c2cc(C#Cc3ccccc3)cnc2O[C@@H]1CN(C)Cc1ccccn1,0
COCC(=O)N(C)C[C@H]1Oc2ncc(/C=C/c3ccccc3)cc2C(=O)N([C@@H](C)CO)C[C@@H]1C,-3
C[C@H](CO)N1C[C@H](C)[C@@H](CN(C)S(C)(=O)=O)Oc2ncc(-c3cccc(F)c3)cc2C1=O,-59
CC(C)NC(=O)N(C)C[C@H]1Oc2cc(C3=CCCCC3)ccc2S(=O)(=O)N([C@@H](C)CO)C[C@H]1C,6
Cc1cc(C(=O)Nc2cccc3c2O[C@H](CN(C)Cc2ccc(C(F)(F)F)cc2)[C@@H](C)CN([C@H](C)CO)C3=O)n(C)n1,-276
C[C@H](CO)N1C[C@H](C)[C@H](CN(C)C(=O)c2cccnc2)Oc2ncc(-c3ccccc3)cc2C1=O,-8
COc1cccc(NC(=O)N(C)C[C@@H]2Oc3cc(C#Cc4ccccc4)ccc3S(=O)(=O)N([C@H](C)CO)C[C@H]2C)c1,2
CCC(=O)N(C)C[C@H]1Oc2cc(C#C[C@@H](C)O)ccc2S(=O)(=O)N([C@H](C)CO)C[C@H]1C,1
C[C@H]1CN([C@@H](C)CO)C(=O)c2cc(C#CC(C)(C)O)cnc2O[C@H]1CN(C)C(=O)C1CC1,7
O=C(c1cccnc1)N1C[C@H]2[C@@H](c3ccccc31)[C@H](CO)N2C(=O)Nc1ccccc1Cl,40*
COCCNC(=O)C[C@@H]1CC[C@H]2[C@@H](COc3ccc(NC(C)=O)cc3C(=O)N2C)O1,-183
C[C@@H]1CN([C@H](C)CO)C(=O)Cc2cc(NC(=O)Nc3cccc4ccccc34)ccc2O[C@@H]1CN(C)C(=O)NC1CCCCC1,-121
C[C@H]1CN([C@@H](C)CO)C(=O)c2cc(C#CC(C)(C)O)cnc2O[C@H]1CN(C)Cc1cncnc1,-109
CCCNC(=O)C[C@H]1CC[C@H]2[C@@H](COc3ccc(NC(=O)c4cc(F)cc(F)c4)cc3C(=O)N2C)O1,53*
CC(C)(CNC(=S)NCCc1ccccc1)CNC(=S)NCCc1ccccc1,-280
C[C@H]1CN([C@@H](C)CO)S(=O)(=O)c2ccc(C#CCC3CCCC3)cc2O[C@@H]1CN(C)C(=O)CC1CC1,-38
SMILES,miR122 inh
CNC[C@H]1Oc2cc(C#CCC3CCCC3)ccc2S(=O)(=O)N([C@H](C)CO)C[C@H]1C,-17
CC(=O)N(C)C[C@@H]1Oc2cc(C#CC3CCCCC3)ccc2S(=O)(=O)N([C@H](C)CO)C[C@H]1C,1
C[C@@H]1CN([C@@H](C)CO)S(=O)(=O)c2ccc(Br)cc2O[C@@H]1CN(C)CC1CCOCC1,6
C[C@H](CO)N1C[C@H](C)[C@H](CN(C)Cc2ccncc2)Oc2ncc(-c3cccc(F)c3)cc2C1=O,-4
CCCC#Cc1ccc2c(c1)O[C@@H](CN(C)S(C)(=O)=O)[C@@H](C)CN([C@@H](C)CO)S2(=O)=O,8
C[C@H]1CN([C@@H](C)CO)C(=O)c2cc(-c3cccc(C#N)c3)cnc2O[C@H]1CN(C)C,4
O=C(COC(=O)c1ccccc1C(=O)c1ccc(Cl)c([N+](=O)[O-])c1)NC1CCCCCC1,63*
C[C@H](CO)N1C[C@H](C)[C@H](CN(C)CC2CCOCC2)Oc2ncc(C3=CCCCC3)cc2C1=O,7
CNC[C@@H]1Oc2cc(C#CC3CCCCC3)ccc2S(=O)(=O)N([C@@H](C)CO)C[C@@H]1C,51*
Cc1ccc(C(=O)N/N=C\c2ccc[nH]2)cc1[N+](=O)[O-],69*
CCC(=O)N1C[C@@H](C)[C@H](OC)CN(C)C(=O)c2ccc(NC(=O)C3CCCCC3)cc2OC[C@@H]1C,2
C[C@@H]1CN([C@H](C)CO)C(=O)c2cc(/C=C/c3ccccc3)cnc2O[C@H]1CN(C)Cc1cccc(C(=O)O)c1,0
CCCNC(=O)N(C)C[C@@H]1Oc2ncc(C#CCC(C)C)cc2C(=O)N([C@H](C)CO)C[C@@H]1C,0
C[C@H](CO)N1C[C@H](C)[C@@H](CN(C)C(=O)Nc2cc(F)ccc2F)Oc2cc(-c3ccc(C#N)cc3)ccc2S1(=O)=O,-44
COCC#Cc1cnc2c(c1)C(=O)N([C@H](C)CO)C[C@@H](C)[C@H](CN(C)C(=O)C1CCOCC1)O2,4
NCC12CC3CC(C1)CC(c1ccc(Br)cc1)(C3)C2,34*
CCc1c(C(=O)NCc2ccccc2Cl)[nH]c(C)c1C(C)=O,-118
CC(C)NC(=O)N(C)C[C@H]1Oc2ncc(C3=CCCCC3)cc2C(=O)N([C@@H](C)CO)C[C@H]1C,-3
C[C@@H]1CN([C@@H](C)CO)C(=O)c2cc(-c3ccc(F)cc3)cnc2O[C@H]1CN(C)Cc1ccc(C(=O)O)cc1,5
C[C@@H]1CN([C@@H](C)CO)S(=O)(=O)c2ccc(-c3cccnc3)cc2O[C@@H]1CN(C)Cc1ccccn1,2
C[C@H]1CN([C@@H](C)CO)S(=O)(=O)c2ccc(-c3cccc(C#N)c3)cc2O[C@@H]1CN(C)Cc1ccccn1,-1
CO[C@H]1CN(C)C(=O)c2ccc(NC(=O)NC(C)C)cc2OC[C@@H](C)NC[C@H]1C,-13
CCCN(C)C[C@H]1Oc2cc(Br)ccc2S(=O)(=O)N([C@@H](C)CO)C[C@H]1C,1
C[C@H]1CN([C@@H](C)CO)C(=O)c2cc(/C=C/c3ccccc3)cnc2O[C@H]1CN(C)C(=O)Cc1ccccn1,1
C[C@H]1CN([C@@H](C)CO)C(=O)c2cc(/C=C/c3ccccc3)cnc2O[C@@H]1CN(C)Cc1cccc(C(=O)O)c1,4
SMILES,miR122 inh
C[C@@H]1CN([C@@H](C)CO)C(=O)c2cc(N(C)C)ccc2O[C@@H]1CN(C)C(=O)Nc1ccc(F)cc1,-103
O=C(Nc1ccccc1F)N1C[C@@H]2[C@H](c3ccccc31)[C@@H](CO)N2C(=O)C1CCCC1,-130
COC(=O)c1ccc(NS(=O)(=O)c2cc(C)ccc2OC)cc1,-150
C/C=C/c1ccc2c(c1)O[C@@H](CN(C)S(=O)(=O)c1ccccc1OC)[C@H](C)CN([C@@H](C)CO)S2(=O)=O,-3
Cc1oc(-c2ccc(Cl)cc2)nc1CN1CCCC(C(=O)NCc2ccco2)C1 (stereo not drawn),39*
COCC(=O)NC[C@H]1[C@H](c2ccccc2)[C@@H](CO)N1C(=O)c1ccccc1,-100
